# Mac1 fbg enh: CD11b/CD18-fibrinogen binding enhancement; K562 CD11b/CD18 adhesion to fibrinogen, ATPlite luminescence; activation, % at 10 µM; 93,000 compounds, 0.07% hits; AID 1499;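 active = 10 µM primary screen giving 50% or more activity, confirmed by 40% or more on retest at that dose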
# Target sequence (P05107 whole entry, looked up, other chains not shown): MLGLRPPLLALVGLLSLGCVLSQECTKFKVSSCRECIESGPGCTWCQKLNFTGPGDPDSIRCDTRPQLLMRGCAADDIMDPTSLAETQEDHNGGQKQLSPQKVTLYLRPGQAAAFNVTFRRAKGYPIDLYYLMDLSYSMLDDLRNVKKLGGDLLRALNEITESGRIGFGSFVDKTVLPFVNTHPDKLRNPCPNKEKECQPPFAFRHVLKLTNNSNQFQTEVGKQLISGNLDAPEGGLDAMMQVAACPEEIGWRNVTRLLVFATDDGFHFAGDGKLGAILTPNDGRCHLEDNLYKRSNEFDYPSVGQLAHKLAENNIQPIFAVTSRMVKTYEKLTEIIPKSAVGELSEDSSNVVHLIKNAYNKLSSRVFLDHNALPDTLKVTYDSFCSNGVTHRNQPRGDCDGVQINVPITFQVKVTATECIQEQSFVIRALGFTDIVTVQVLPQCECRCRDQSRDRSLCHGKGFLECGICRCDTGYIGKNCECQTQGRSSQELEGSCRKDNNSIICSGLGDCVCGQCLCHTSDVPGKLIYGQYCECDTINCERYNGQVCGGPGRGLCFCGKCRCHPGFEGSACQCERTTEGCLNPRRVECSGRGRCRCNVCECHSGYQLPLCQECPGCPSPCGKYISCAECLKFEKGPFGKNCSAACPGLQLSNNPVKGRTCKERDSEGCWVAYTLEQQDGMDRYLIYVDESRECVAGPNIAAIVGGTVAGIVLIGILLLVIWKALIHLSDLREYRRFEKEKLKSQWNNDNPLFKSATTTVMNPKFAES
# CD11b adhes inh: blocks human CD11b/CD18 adhesion to fibrinogen | K562 CD11b/CD18 adhesion to fibrinogen, ATPlite luminescence; Mn2+ added to activate the integrin | inhibition, % at 10 µM | 93,000 compounds, 0.54% hits;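 active = primary inhibition of 50% or more at 10 µM, then 40% or more on retest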
# Cav32 inh: human Cav3.2 channel inhibition, primary screen. B-score at 10 µM. O95180. 100,000 compounds, 4% hits. Cav3.2-expressing cells, Fluo-4 calcium fluorescence FDSS; hits give low values;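 active = single-dose well whose peak fluorescence ratio is a statistical outlier from its plate by either plate-standardised score or position-corrected B-score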
# MRP resist rev: reverses drug resistance mediated by MRP. H69AR cells + 2 uM doxorubicin, CellTiter-Glo, 72 h. differential viability (reversal), % at 10 µM. 85,000 compounds, 0.04% hits. AID 602;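 active = viability drop by adding the cancer drug above about 55%, with treated viability meeting a 40% cutoff, limit read from the data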;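 note: viability without doxorubicin minus viability with 2 µM doxorubicin for each compound; larger differential means the compound sensitizes cells more to doxorubicin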
# PTK2B oligo ant: Pyk2 (human) oligomerization antagonism. Q293 cells, Pyk2 FERM NanoBiT luminescence; hits give low values. 99,000 compounds, 0.83% hits. Q14289. AID 1347419. z-score (the deposit names both 25 µM and 10 µM);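 active = Z-score of -3 or lower, scaled per plate to the spread of control and sample wells; inactive = z-score above -3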;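 note: negative z-score means lost luminescence so less FERM oligomerization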
# MRP1 act: activators of MRP-1; H69AR cells + doxorubicin, viability rescue, CellTiter-Glo; viability increase, % at 10 µM; 140,000 compounds, 0.61% hits;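 active = viability gain under doxorubicin at or above a set limit, the compound median plus 3 SD, cut at about 4.7% in these data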;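 note: MRP-1 overexpressing cells given doxorubicin 25 µM after compound pretreatment; 18-22 h compound pretreatment then 72 h with doxorubicin before readout; 0% = doxorubicin-only wells and 100% = vehicle-treated cells without doxorubicin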
# * = called active by the depositor; nt = no result given. Most compounds without a hit are left out; they make up all but 4.1% or so of the library.
SMILES,Mac1 fbg enh,CD11b adhes inh,Cav32 inh,MRP resist rev,PTK2B oligo ant,MRP1 act
CC(C)N(C(=O)COc1ccc(Br)cc1Cl)C(C)C,-3,-5,-5.5*,1,-0.79,-1
Cc1ccc2nc3sc(C(=O)Nc4ccc(N5CCOCC5)cc4)c(N)c3cc2c1,95,-5,nt,nt,nt,-1
N#CC1=C(N)N(c2ccccc2)C(c2cccc([N+](=O)[O-])c2)C1(C#N)C#N (stereo unspecified),-4,10,-6.6*,-23,-0.87,-5
Cc1ccc(C2(C)NC(=O)N(CCOc3ccccc3)C2=O)cc1 (stereo unspecified),3,-11,-3.3*,-6,-1.4,-2
Cc1ccccc1-c1noc(-c2ccc(O)cc2)n1,0,74*,0.54,-44,-1.8,-1
Cc1onc(-c2c(F)cccc2Cl)c1C(=O)Nc1nnc(-c2ccccc2)s1,-6,30,-2.3,-31,-3.1*,1
Nc1cc(N)nc(SCc2nnnn2-c2ccc(Cl)cc2)n1,nt,nt,nt,nt,nt,-1
Cc1cccc(N2C(N)=C(C#N)C(C#N)(C#N)C2c2ccccc2)c1 (stereo unspecified),-4,12,nt,-9,0.84,-2
CC1=CC(C)(C)N2C(=O)C3(C(C#N)=C(N)Oc4cc(O)ccc43)c3cccc1c32 (stereo unspecified),2,8,-6.2*,-33,-2.1,-4
CCOc1ccc(N(C(C)C(=O)NC(C)CC)S(C)(=O)=O)cc1 (stereo unspecified),-3,3,-0.31,11,-0.68,-2
Cc1ccc(OCc2nc(C#N)c(NCc3ccc4c(c3)OCO4)o2)cc1,-1,50,-6.5*,26,-0.66,-2
CC1(C)CC(=O)C2=C(C1)N(c1ncn[nH]1)C(N)=C(C#N)C2c1ccccc1 (stereo unspecified),nt,nt,nt,nt,nt,-2
Cc1cccc(N2CCN(C(=O)CCCSc3nc4ccccc4[nH]3)CC2)c1C,-3,18,-5.5*,8,-0.61,0
COC(=O)CSc1nc(SCc2ccccc2Cl)nc2c1CCCC2,2,-31,-5*,nt,-0.27,-3
Cc1cc(C)n(CCc2nc(-c3ccc(-c4ccccc4)cc3)cs2)n1,nt,nt,nt,nt,nt,7.3*
Cn1c(=O)c2c(nc(CN3CCN(c4ccccc4)CC3)n2CCCc2ccccc2)n(C)c1=O,nt,nt,nt,3,nt,nt
CCOC(=O)c1[nH]c2ccc(OCC)cc2c1NC(=O)CN1CCN(c2ccccc2)CC1,-2,1,nt,2,-0.59,-1
CC(C)n1c(N2CCN(CC(=O)NCc3cccs3)CC2)nc2ccccc21,2,-12,0.8,-1,1.2,-1
COCCOC(=O)C(C#N)c1nc2ccccc2nc1N1CCCC1 (stereo unspecified),-7,-6,0.6,2,-1.2,-1
Cc1csc(SCC(=O)Nc2ccc(Cl)cn2)n1,-1,1,-5.1*,-2,1.5,0
COc1ccc(S(=O)(=O)Nc2ccc(S(=O)(=O)N3CCCCC3)cc2)cc1C,-2,28,-0.85,-16,-3.3*,-1
CCOC(=O)N1CCC(=NNC(=O)COc2cccc(C)c2)CC1,5,-7,nt,nt,nt,3
Cc1ccc(NC(=O)CNC(=O)c2cccs2)cc1S(=O)(=O)Nc1ccc(Cl)cc1,nt,nt,nt,nt,-2.3,7.0*
CCCn1c(CNc2ccc(Br)cc2)nc2ccccc21,-3,62*,-5.3*,16,nt,-1
COc1cccc(NC(=O)CSc2nnc(Cc3cccn3C)n2-c2ccc(F)cc2)c1,4,20,-5*,-17,nt,-1
SMILES,Mac1 fbg enh,CD11b adhes inh,Cav32 inh,MRP resist rev,PTK2B oligo ant,MRP1 act
Cc1c(NC(=O)c2cnn3c2NC(c2ccc(Br)cc2)CC3C(F)(F)F)c(=O)n(-c2ccccc2)n1C (stereo unspecified),nt,nt,-7.8*,11,0.32,-4
Cc1cc(N2C(=O)C(=O)/C(=C(/O)c3ccc(F)cc3)C2c2cccc(Br)c2)no1 (stereo unspecified),0,-2,-3.4,5,-0.14,-2
O=C(Nc1nnc(-c2ccc(Cl)cc2)o1)c1ccc(N2C(=O)CCC2=O)cc1,nt,nt,nt,nt,nt,-2
Cc1noc(/C=C/N(C)C)c1S(=O)(=O)N1CCCC(C(=O)NCc2ccc(F)cc2)C1 (stereo unspecified),-14,5,nt,8,nt,12*
O=C(NC1CCCCC1)C(c1ccccc1F)N(Cc1ccco1)C(=O)Cn1nnc2ccccc21 (stereo unspecified),-2,9,nt,1,-0.9,-5
CC(Sc1nc2ccccc2s1)C(=O)Nc1nnc(C(C)C)s1 (stereo unspecified),0,17,-4.6,-2,nt,-1
CCC1(c2ccc(F)cc2)NC(=O)N(CC(=O)c2ccc[nH]2)C1=O (stereo unspecified),22,-22,-0.85,nt,1.2,-2
CC(=O)Oc1cc(O)c2c(=O)c(OC(C)=O)c(-c3ccc(OC(C)=O)c(OC(C)=O)c3)oc2c1,nt,nt,-1.9,nt,nt,nt

# High-throughput results: PubChem BioAssay, several laboratories
